We go through eleven compounds from PubChem BioAssay.

The nature of assay [1]: inhibitors of TNFa-induced NFkB p65 translocation, primary screen, imaging, HUVEC, MLSMR starter and 10KST1 sets (AID 438;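 active = inhibition above 20% together with a positive visual image hit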;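 note: compound added about 3h40 before a 20 min TNFalpha stimulation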;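 for inhibition: signal is the nuclear over cytoplasmic p65 intensity ratio per well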). As to conditions: HUVEC TNFa-induced p65 nuclear translocation; cell count: measured here: nuclei count (cytotoxicity indicator), at 2.08 µM; inhibition: at 2 µM, stronger effect = higher value, 0% TNFa-plus-vehicle, 100% no-TNFa wells.
The nature of assay [2]: endothelial E-selectin expression blockers – imaging, HUVEC, immunofluorescence, MLSMR starter and 10KST1 sets, primary screen (AID 487;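 active = visually confirmed hit in the image check and inhibition above 20%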;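 for inhibition: signal is fraction of cell area covered by stained E-selectin grains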;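 for nuclei count: 100% = median nuclei count of all wells on the same plate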). As to conditions: HUVEC TNFalpha-induced E-selectin immunofluorescence imaging, at 2 µM; inhibition: stronger effect = higher value; nuclei count: measured here: cell number, toxicity.
Assay [3] in a line: Primary imaging screen for DUSP6 inhibitors that restore phospho-Erk in transfected HeLa cells, chemical complementation (AID 609).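 For inhibition: phospho-Erk level distribution per well compared with pooled transfected vehicle control wells.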 As to conditions: HeLa MKP-3 transfected, phospho-Erk imaging KS statistic, at 10 µM, cells stimulated with TPA for 15 min.
In assay [4] the target is Dual specificity protein phosphatase 6 (Homo sapiens) (UniProt Q16828). Described as above. As to conditions: HeLa MKP-3 transfected, phospho-Erk imaging KS statistic; at 10 µM; stronger effect = higher value; cells stimulated with TPA for 15 min.
Sequence of Dual specificity protein phosphatase 6 (Homo sapiens) (Q16828 whole entry, looked up): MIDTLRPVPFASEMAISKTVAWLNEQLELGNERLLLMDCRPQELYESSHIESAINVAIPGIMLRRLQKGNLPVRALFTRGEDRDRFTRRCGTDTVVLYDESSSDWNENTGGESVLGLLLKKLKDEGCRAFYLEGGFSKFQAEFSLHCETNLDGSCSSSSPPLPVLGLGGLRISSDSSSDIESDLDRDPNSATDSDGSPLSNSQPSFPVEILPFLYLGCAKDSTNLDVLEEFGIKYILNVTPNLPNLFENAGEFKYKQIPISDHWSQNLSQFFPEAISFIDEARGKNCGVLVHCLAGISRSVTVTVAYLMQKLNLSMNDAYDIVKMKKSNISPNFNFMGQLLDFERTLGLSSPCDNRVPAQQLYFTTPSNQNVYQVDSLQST
In assay [5] the target is Voltage-gated potassium channel subunit beta-2 (Rattus norvegicus) (UniProt P62483). Kind of assay: inhibitors of rat Kvbeta2 reductase activity – biochemical, NADPH fluorescence, primary screen (AID 622;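 active = fluorescence slope higher than the sample average by over 3 SD, cut at about -0.22 in these data, passing the limit was not always enough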;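 note: slope of raw intensity against log time taken from 70 to 1610 s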). As to conditions: recombinant KvBeta, 4-cyanobenzaldehyde reduction, at 10 µM, stronger effect = higher value.
Sequence of Voltage-gated potassium channel subunit beta-2 (Rattus norvegicus) (P62483 whole entry, looked up): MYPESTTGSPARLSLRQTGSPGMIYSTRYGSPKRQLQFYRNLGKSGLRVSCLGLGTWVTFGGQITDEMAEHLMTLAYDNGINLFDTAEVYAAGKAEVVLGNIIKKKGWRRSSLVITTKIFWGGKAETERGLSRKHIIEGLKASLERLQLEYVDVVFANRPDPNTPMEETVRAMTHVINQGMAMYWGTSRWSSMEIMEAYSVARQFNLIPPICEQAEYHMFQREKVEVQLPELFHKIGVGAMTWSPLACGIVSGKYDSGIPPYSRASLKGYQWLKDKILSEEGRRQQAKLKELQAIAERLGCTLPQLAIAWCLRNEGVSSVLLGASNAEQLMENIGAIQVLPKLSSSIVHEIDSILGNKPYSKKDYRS
For assay [6] the target is unchanged. Kind of assay: enhancers of rat Kvbeta2 NADPH turnover – biochemical, NADPH fluorescence, primary screen (AID 623;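 active = NADPH fluorescence slope more negative than the mean of all samples by about 3 SD, 99.7% confidence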;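 note: fluorescence intensity change per second fitted from 20 to 320 s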). As to conditions: Recombinant KvBeta, NADPH fluorescence decrease slope, 10 min; at 10 µM; stronger effect = lower value.
The target of assay [7] is Alpha-2C adrenergic receptor (Homo sapiens) (UniProt P18825). As to the kind of experiment: compounds altering alpha2C-coupled GIRK flux – cell-based, HEK293 alpha2C/GIRK1/2, thallium flux, primary screen (AID 624;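 active = fluorescence slope after compound addition differing from the mean of all screened samples at 99.7% confidence, in either direction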;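 note: slope of fluorescence ratio to pre-addition baseline per second over 15 to 24 s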). The conditions noted are these: thallium flux BTC fluorescence, at 10 µM, actives lie on both sides.
Sequence of Alpha-2C adrenergic receptor (Homo sapiens) (P18825 whole entry, looked up): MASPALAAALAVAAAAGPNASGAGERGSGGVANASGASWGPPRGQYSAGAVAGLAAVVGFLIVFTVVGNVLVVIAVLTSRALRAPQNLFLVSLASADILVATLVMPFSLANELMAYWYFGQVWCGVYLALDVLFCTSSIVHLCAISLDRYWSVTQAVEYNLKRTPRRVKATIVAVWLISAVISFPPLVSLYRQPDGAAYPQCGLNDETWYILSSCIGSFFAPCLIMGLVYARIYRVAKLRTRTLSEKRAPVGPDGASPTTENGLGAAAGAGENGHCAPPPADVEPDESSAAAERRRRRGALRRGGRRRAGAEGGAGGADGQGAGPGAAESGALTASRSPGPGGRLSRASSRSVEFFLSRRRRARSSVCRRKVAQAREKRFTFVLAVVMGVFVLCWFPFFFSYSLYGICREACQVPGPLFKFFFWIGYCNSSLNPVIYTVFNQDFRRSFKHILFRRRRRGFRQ
The nature of assay [8]: inhibitors of larval lipid processing in zebrafish, primary screen, whole organism, PED6 fluorescence, gall bladder and intestine (AID 686;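 active = a full or partial loss of lipid-probe fluorescence in the fish gall bladder, intestine or both, judged by eye; inactive = no fluorescence loss, or compound toxic to the fish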;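 note: larvae 5 to 7 days old with five fish per well; signal comes from phospholipase A2 cleavage of quenched PED6 carried via bile; overnight exposure to compound and PED6 before scoring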). As to conditions: Zebrafish larvae PED6 lipid processing, fluorescence scoring; screened at 20 µM (by protocol).
Assay [9] can be described thus: loss of swimming-algae plug formation – whole organism, Chlamydomonas reinhardtii, WT vs cilia-less mutant, absorbance, 96-well, primary screen (AID 463189;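 active = inhibition at or above 50% relative to wild type and mutant plate controls; inactive = inhibition below 50%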;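 note: 0% = wild type cc124 cells in DMSO and 100% = ciliumless bld1 mutant cells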). The conditions noted are these: Chlamydomonas reinhardtii gravitaxis, OD600 absorbance, 2 days; at 10 µM; stronger effect = higher value.
The target of assay [10] is Muscarinic acetylcholine receptor M4 (Homo sapiens) (UniProt P08173). Kind of assay: M4-linked GIRK flux change, two-sided – cell-based, HEK293 M4/GIRK, thallium flux, BTC-AM, M4 allosteric agonist project, primary screen (AID 625;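 active = fluorescence slope after compound addition differing from the mean of all tested samples at 99.7% confidence, mostly higher but some lower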;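 note: thallium influx through GIRK channels coupled to M4 in HEK293 cells with BTC-AM dye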). As to conditions: at 10 µM, actives lie on both sides.
Sequence of Muscarinic acetylcholine receptor M4 (Homo sapiens) (P08173 whole entry, looked up): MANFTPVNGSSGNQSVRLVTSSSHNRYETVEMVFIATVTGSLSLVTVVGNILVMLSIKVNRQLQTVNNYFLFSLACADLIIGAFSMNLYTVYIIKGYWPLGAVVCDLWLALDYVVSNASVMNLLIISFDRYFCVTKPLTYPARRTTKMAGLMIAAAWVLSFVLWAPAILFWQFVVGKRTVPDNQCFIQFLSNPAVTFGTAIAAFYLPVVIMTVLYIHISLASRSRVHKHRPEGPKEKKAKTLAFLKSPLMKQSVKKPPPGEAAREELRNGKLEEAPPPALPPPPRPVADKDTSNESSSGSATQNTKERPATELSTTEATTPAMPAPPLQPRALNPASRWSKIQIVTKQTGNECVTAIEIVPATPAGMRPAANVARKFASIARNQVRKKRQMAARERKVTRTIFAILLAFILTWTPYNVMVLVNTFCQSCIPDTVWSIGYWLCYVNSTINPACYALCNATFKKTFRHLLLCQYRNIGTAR
The mark [11] stands for this setting: measured here: cell density z-score.
Where [12] appears, read: measured here: nuclear c-Myc green intensity z-score.
[13] abbreviates: measured here: nuclear pErk red intensity z-score, stronger effect = higher value.

The source made the active and inactive calls.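 Rule for the calls, unless noted: active = compounds giving at least 50% inhibition in the cell-based MKP-3 phosphatase rescue imaging test; inactive = the rest.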

One may read the inhibition as the drop in the measured response relative to a control, in per cent. Take `C=C(C)CN1CCN(c2c(CCC#N)c(C)c(C#N)c3nc4ccccc4n23)CC1`: the cell count in assay [1] was found to be 553. Besides, the inhibition in [1] was -17.5% (inactive); in assay [2], -77% (inactive); in assay [4], -4.27% (inactive); in assay [9], 17.9% (inactive). In assay [2], this compound returned a nuclei count of 159%. In addition, the z-score is -0.509 in assay [3] (setting [11]), -0.729 in [3] (setting [12]) and -0.345 in assay [3] (setting [13]). Further, in assay [5], the fluorescence slope is -0.00664 (inactive). The NADPH fluorescence slope in assay [6] was -2.3e-06 (inactive). Also, the slope in assay [7] is 0.00756 (inactive). The call in [8] was inactive.

Consider `CC(C)c1nc(N2CCOCC2)c(C#N)c2c1CCC2`, for which, in assay [1], the cell count was determined as 533. Moreover, the inhibition in [1] was 2.9% (inactive); in assay [2], -92.4% (inactive); in assay [4] it was 10.5% (inactive); in [9] it was -0.955% (inactive). This compound gave a nuclei count in assay [2] of 140%. The z-score in assay [3] (setting [11]) was 0.739; in [3] (setting [12]) it was -0.974; in [3] (setting [13]), -0.00414. Besides, in [5], the fluorescence slope is -0.511 (inactive). The NADPH fluorescence slope in [6] is 3.3e-06 (inactive). The slope in assay [7] is 0.0055 (inactive). Also, the outcome in assay [8] was “inactive; toxic”.

On to `Cc1cc(C(F)(F)F)c(C#N)c(SCC(=O)NC2CC2)n1`, for which the cell count in [1] turned out to be 541. In addition, the inhibition in assay [1] was -11.5% (inactive); in [2], 2.6% (inactive); in assay [4], 15.5% (inactive); in assay [9], 7.84% (inactive). Moreover, the nuclei count in assay [2] stood at 99.8%. For the same compound, the z-score was 1.52 in [3] (setting [11]), -0.242 in assay [3] (setting [12]) and -0.534 in assay [3] (setting [13]). For the same compound, the fluorescence slope in [5] is -0.514 (inactive). Further, in assay [6], the NADPH fluorescence slope is -3.6e-05 (inactive). Moreover, the slope in assay [7] was 0.0063 (inactive). Further, the outcome in [8] was inactive.

In the case of `CCNc1nc(NC(C)C)nc(N(C#N)C(C)C(=O)N(C)C)n1` (stereo not drawn), in assay [1], the cell count came out at 330. Besides, the inhibition in [1] was -31.8% (inactive); in assay [2], -39.6% (inactive); in assay [4] it was -12.3% (inactive); in assay [9], 19.9% (inactive). This compound yielded a nuclei count in assay [2] of 134%. Besides, the values for the z-score in assay [3] (setting [11]), in assay [3] (setting [12]) and in assay [3] (setting [13]) were -0.102, -1.64 and 0.749, respectively. Further, the fluorescence slope in [5] was -0.445 (inactive). In addition, in [6], the NADPH fluorescence slope is -0.000124 (inactive). Also, in assay [7], the slope was 0.00585 (inactive). In addition, in assay [8], the call was inactive.

Regarding `Cc1c(CCC#N)c(N2CCCCC2)n2c(nc3ccccc32)c1C#N`, the cell count in [1] came to 547. Besides, the inhibition in assay [1] was -20.4% (inactive); in assay [2], -116% (inactive); in assay [4], -6.06% (inactive); in [9], 4.74% (inactive). Moreover, the nuclei count in [2] came to 155%. The z-score was 0.117 in assay [3] (setting [11]), -1.2 in [3] (setting [12]) and -0.217 in [3] (setting [13]). Besides, the fluorescence slope in assay [5] was -0.341 (inactive). For the same compound, in [6], the NADPH fluorescence slope is -2.7e-05 (inactive). In addition, the slope in assay [7] was 0.00724 (inactive). Besides, the compound was called inactive in assay [8].

For the compound `O/N=C1\CCc2cc(Cl)ccc21`, the cell count in [1] was 384. Also, the inhibition in assay [1] is -4% (inactive); in [2], -24.4% (inactive); in assay [4] it was -0.159% (inactive); in assay [9], -12.6% (inactive). This compound showed a nuclei count in [2] of 101%. In addition, the z-score was -3.01 in assay [3] (setting [11]), 0.785 in assay [3] (setting [12]) and -0.837 in assay [3] (setting [13]). Also, in assay [5], the fluorescence slope is -0.48 (inactive). Further, the NADPH fluorescence slope in assay [6] is -0.000244 (inactive). For the same compound, the slope in assay [7] is 0.0047 (inactive). Moreover, the outcome in assay [8] was inactive.

Regarding `c1cc(-c2nnc3sc(C4CCCCC4)nn23)ccn1`, in assay [1], the cell count was 660. In addition, the inhibition in [1] is -3% (inactive); in assay [2], -26.6% (inactive); in assay [4], -7.86% (inactive); in [9] it was 70.8% (active). The compound also gave a nuclei count in assay [2] of 150%. The z-score in [3] (setting [11]) was 0.217; in [3] (setting [12]), -0.0752; in [3] (setting [13]), 0.0462. For the same compound, in [5], the fluorescence slope was -0.419 (inactive). Further, the NADPH fluorescence slope in assay [6] is -0.00016 (inactive). Further, the slope in assay [7] is 0.00483 (inactive). The call in [8] was inactive.

Regarding `Cn1c(=O)c2c(nc(NCC(O)CO)n2CCc2ccccc2)n(C)c1=O` (stereo not drawn), the cell count in assay [1] is 693. Further, the inhibition in assay [1] was 2% (inactive); in assay [2], -108% (inactive); in [4] it was 19.8% (inactive); in [9], 24.7% (inactive). This compound had a nuclei count in assay [2] of 172%. Moreover, the z-score is 0.322 in assay [3] (setting [11]), -1.96 in assay [3] (setting [12]) and -0.0564 in [3] (setting [13]). Also, the fluorescence slope in [5] is -0.483 (inactive); in [10], 0.00665 (inactive). Besides, in assay [6], the NADPH fluorescence slope was -1e-05 (inactive). Moreover, the result in assay [8] was inactive.

On to `CCCCCCn1c(SCCN2CCOCC2)nc2c1c(=O)[nH]c(=O)n2C`, for which, in assay [1], the cell count came out at 534. For the same compound, the inhibition was -16.2% (inactive) in [1], -9.8% (inactive) in assay [2], 13.4% (inactive) in assay [4] and 27.5% (inactive) in assay [9]. Besides, in assay [2], the nuclei count was determined as 139%. In addition, the z-score in assay [3] (setting [11]) stood at 0.497; in assay [3] (setting [12]), 0.889; in [3] (setting [13]) it was 0.83. Also, the fluorescence slope was -0.409 (inactive) in assay [5] and 0.00545 (inactive) in assay [10]. Besides, the NADPH fluorescence slope in [6] was -4.3e-05 (inactive). In addition, the call in assay [8] was inactive.

For `CCOC(=O)c1c(C)[nH]c(/C(C)=N/O)c1C`, the cell count in assay [1] was 668. Also, the inhibition in assay [1] was -10.2% (inactive); in assay [2], -400% (inactive); in assay [4], 1.12% (inactive); in [9], 87.2% (active). For the same compound, the nuclei count in [2] was found to be 161%. The z-score was -0.0773 in assay [3] (setting [11]), -1.42 in [3] (setting [12]) and -0.664 in assay [3] (setting [13]). Also, the fluorescence slope was -0.526 (inactive) in assay [5] and 0.00562 (inactive) in assay [10]. Moreover, the NADPH fluorescence slope in assay [6] was -3.4e-05 (inactive). In addition, the compound was called inactive in assay [8].

As for `CC(NC(=O)NC(N)=O)(C(F)(F)F)C(F)(F)F`, the cell count in [1] was determined as 674. In addition, the inhibition is 6.8% (inactive) in [1], -84.9% (inactive) in [2], 13.9% (inactive) in assay [4] and 21.5% (inactive) in assay [9]. Besides, the nuclei count in [2] is 109%. The values for the z-score in assay [3] (setting [11]), in assay [3] (setting [12]) and in assay [3] (setting [13]) were 0.562, 0.75 and 0.26, respectively. For the same compound, the figures for the fluorescence slope in assay [5] and in [10] were -0.534 (inactive) and 0.00493 (inactive), respectively. In addition, in [6], the NADPH fluorescence slope was -1.1e-05 (inactive). The compound was classed as inactive in assay [8].
